# PubChem BioAssay
# Activity calls are given as the source filed them.
# Tests used:
# Albumin (Bos taurus) = Albumin (Bos taurus) (UniProt P02769); assay: compounds binding labelled BSA control protein – biochemical, small-molecule microarray, Alexa647 label, 635/667 nm fluorescence, artefact control for SMM control protein annotation, profiling panel (AID 1118); details: BSA-A647 binding, fluorescence 635 nm, higher = more signal;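 further: score merges 667 nm emission intensity and signal-to-noise per printed compound spot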
# [1] = probe aXIP binding to arrayed compounds – biochemical, NeuroSMM set, 635/667 nm fluorescence, primary screen (AID 1119); details: small-molecule microarray, higher = more signal, called active from +8 up or from −8 down;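 further: probe is the protein aXip251-270 applied at 1 µg/mL to compound-printed slides; binding of probe to printed compounds measured as 667 nm fluorescence plus signal to noise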
# [2] = probe aNOTCH3 binding on compound microarray – biochemical, small-molecule microarray, 635/667 nm fluorescence, primary screen (AID 1120); details: higher = more signal;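 further: probe is a biotin-tagged antibody raised against NOTCH3 rather than NOTCH3 protein; score merges spot fluorescence near 667 nm with spot signal to noise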
# [3] = probe aNOTCH2 binding on compound microarray – biochemical, small-molecule microarray, 635/667 nm fluorescence, primary screen (AID 1121); details: higher = more signal;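 further: score merges feature fluorescence read at 667 nm with its signal to noise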
# [4] = target: Carbonic anhydrase 2 (Homo sapiens) (UniProt P00918); assay: compounds binding carbonic anhydrase 2 – biochemical, small-molecule microarray, Alexa647-labelled CAII, profiling panel (AID 1122); details: CAII-A647 binding fluorescence, higher = more signal
# [5] = COS7 lysate on small-molecule microarray, probe aHis, 635 nm (AID 1123); details: COS7 cell lysate, fluorescence, higher = more signal;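 further: z-score combines 667nm fluorescence intensity with signal-to-noise per printed compound spot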
# [6] = probe aLAP1 signal on lysate-treated microarray – cell lysate, small-molecule microarray, COS7 lysate, primary screen (AID 1124); details: probe aLAP1, fluorescence, higher = more signal;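 further: lysate comes from COS7 cells expressing LAP1 and is applied at 0.3 µg/mL; score merges spot fluorescence near 667 nm with signal-to-noise over triplicate slides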
# Sam68 (KHDRBS1) = assay: compounds binding KHDRBS1 protein – biochemical, small-molecule microarray, 635 nm fluorescence, primary screen (AID 1125); details: higher = more signal;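 further: score merges 667 nm channel intensity with signal to noise over triplicate slides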
# [7] = tested on: Chordin-like protein 2 (CHRDL2); assay: compounds binding chordin-like 2 – biochemical, small-molecule microarray, 635 nm fluorescence, primary screen (AID 1126); details: fluorescence 635 nm, higher = more signal;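 further: printed compound slides probed with Chrdl2 protein at 4 µg/mL for 1 h at 4 C; score merges 667 nm emission intensity with signal to noise over three replicate slides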
# [8] = target: Concanavalin-A (Canavalia ensiformis) (UniProt P02866); assay: compounds binding concanavalin A lectin – biochemical, small-molecule microarray, Alexa647 label, 635 nm, artefact control for SMM control protein annotation, primary screen (AID 1127); details: ConA-A647 binding fluorescence, higher = more signal;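 further: z combines 667 nm emission intensity with signal-to-noise across three replicate slides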
# [9] = compounds binding Alexa647 anti-His antibody – biochemical, small-molecule microarray, 635 nm fluorescence, artefact control for SMM control protein annotation, primary screen (AID 1128); details: higher = more signal;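 further: score merges feature fluorescence with signal-to-noise for each printed compound spot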
# [10] = tested on: Human papillomavirus type 1a E7 protein (residues 1-88); assay: HPV1a E7 small-molecule binders, primary screen, biochemical, small-molecule microarray, residues 1-88, 635 nm (AID 1129); details: small-molecule microarray binding, fluorescence 635 nm; higher = more signal
# [11] = target: Focal adhesion kinase 1 (Homo sapiens) (UniProt Q05397); assay: PTK2 protein binding on printed compound slides – biochemical, small-molecule microarray, 635/667 nm fluorescence, BSA, DTT, primary screen (AID 1130); details: 635 nm fluorescence, higher = more signal;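 further: composite of spot emission at 667 nm and signal to noise over triplicate slides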
# [12] = tested on: Fibrinogen (Alexa647-labelled); assay: Alexa647-fibrinogen binding to printed small molecules – biochemical, small-molecule microarray, 635/667 nm fluorescence, artefact control for SMM control-protein annotation, profiling panel (AID 1131); details: fibrinogen-A647 binding fluorescence, higher = more signal;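 further: z-score merges 667 nm fluorescence with per-spot signal-to-noise over triplicate slides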
# [13] = target: Follistatin (Homo sapiens) (UniProt P19883); assay: FST protein binding to printed compounds – biochemical, small-molecule microarray, 635/667 nm fluorescence, primary screen (AID 1132); details: 635 nm fluorescence, higher = more signal
# [14] = target: Fibroblast growth factor 2 (Homo sapiens) (UniProt P09038); assay: basic fibroblast growth factor binding to printed compounds – biochemical, small-molecule microarray, 635/667 nm fluorescence, primary screen (AID 1133); details: FGF2, fluorescence 635/667, higher = more signal
# [15] = JC-1 mitochondrial potential readout, lung cancer cells – cell-based, A549, JC-1 fluorescence, basal, 24 h, 100 nL, profiling panel (AID 1138); details: higher = more signal;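 further: A549 lung adenocarcinoma cells under basal conditions with no added stimulus; test concentration not given here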
# Lefty1 = Lefty1 protein binding to printed compounds – biochemical, small-molecule microarray, 635/667 nm fluorescence, primary screen (AID 1139); details: fluorescence 635/667, higher = more signal
# [16] = tested on: wheat germ agglutinin (Triticum aestivum), Alexa647-labelled; assay: Alexa647-WGA lectin binding to printed small molecules – biochemical, small-molecule microarray, 635/667 nm fluorescence, artefact control for SMM control-protein annotation, profiling panel (AID 1140); details: WGA-A647 binding, 635 nm fluorescence, higher = more signal;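 further: score merges 667 nm feature emission with signal to noise over triplicate slides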
# [17] = target: Luciferin 4-monooxygenase (Photinus pyralis) (UniProt P08659); assay: inhibition of purified Photinus pyralis luciferase – biochemical, luminescence, purified enzyme, 2006 set, primary screen (AID 1141); details: purified firefly luciferase, SteadyGlo luminescence, 30 min; higher = more signal, called active from +8 up or from −8 down;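 further: cell-free assay with purified firefly luciferase at 100 ng per well in PBS; test concentration not given here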
# Chain of Luciferin 4-monooxygenase (Photinus pyralis) (P08659 whole entry, looked up): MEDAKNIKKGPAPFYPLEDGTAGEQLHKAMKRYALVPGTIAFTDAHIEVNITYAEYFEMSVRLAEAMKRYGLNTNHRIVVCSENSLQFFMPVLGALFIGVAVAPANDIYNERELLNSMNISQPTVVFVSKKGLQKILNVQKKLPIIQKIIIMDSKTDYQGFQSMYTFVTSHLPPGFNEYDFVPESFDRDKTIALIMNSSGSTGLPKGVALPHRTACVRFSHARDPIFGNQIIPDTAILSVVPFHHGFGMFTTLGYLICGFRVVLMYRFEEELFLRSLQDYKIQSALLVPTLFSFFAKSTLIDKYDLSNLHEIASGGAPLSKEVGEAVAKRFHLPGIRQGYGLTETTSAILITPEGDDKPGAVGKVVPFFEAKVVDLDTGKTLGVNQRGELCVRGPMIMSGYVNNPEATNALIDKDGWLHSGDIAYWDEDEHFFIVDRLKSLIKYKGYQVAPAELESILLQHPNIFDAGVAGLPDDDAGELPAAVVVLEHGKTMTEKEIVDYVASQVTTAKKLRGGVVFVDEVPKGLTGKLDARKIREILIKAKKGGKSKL
# Chain of Fibroblast growth factor 2 (Homo sapiens) (P09038 whole entry, looked up): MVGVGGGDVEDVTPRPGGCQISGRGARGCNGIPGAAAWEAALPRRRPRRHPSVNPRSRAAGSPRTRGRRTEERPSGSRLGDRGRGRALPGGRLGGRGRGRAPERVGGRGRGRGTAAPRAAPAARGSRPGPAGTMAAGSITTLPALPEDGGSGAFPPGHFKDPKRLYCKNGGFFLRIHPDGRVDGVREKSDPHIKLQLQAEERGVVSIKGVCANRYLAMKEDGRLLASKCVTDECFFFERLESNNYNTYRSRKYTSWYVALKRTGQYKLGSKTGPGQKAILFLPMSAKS
# Chain of Follistatin (Homo sapiens) (P19883 whole entry, looked up): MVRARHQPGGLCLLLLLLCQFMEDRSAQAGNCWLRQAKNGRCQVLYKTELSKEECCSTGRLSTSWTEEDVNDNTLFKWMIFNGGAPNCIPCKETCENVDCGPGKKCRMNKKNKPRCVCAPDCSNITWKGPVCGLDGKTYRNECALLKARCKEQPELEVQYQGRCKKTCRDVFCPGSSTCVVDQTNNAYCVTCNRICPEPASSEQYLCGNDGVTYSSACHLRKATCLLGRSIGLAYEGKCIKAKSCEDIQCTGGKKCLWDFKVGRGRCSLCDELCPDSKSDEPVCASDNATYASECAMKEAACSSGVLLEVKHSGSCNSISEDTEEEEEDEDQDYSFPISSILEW
# Chain of Focal adhesion kinase 1 (Homo sapiens) (Q05397 whole entry, looked up): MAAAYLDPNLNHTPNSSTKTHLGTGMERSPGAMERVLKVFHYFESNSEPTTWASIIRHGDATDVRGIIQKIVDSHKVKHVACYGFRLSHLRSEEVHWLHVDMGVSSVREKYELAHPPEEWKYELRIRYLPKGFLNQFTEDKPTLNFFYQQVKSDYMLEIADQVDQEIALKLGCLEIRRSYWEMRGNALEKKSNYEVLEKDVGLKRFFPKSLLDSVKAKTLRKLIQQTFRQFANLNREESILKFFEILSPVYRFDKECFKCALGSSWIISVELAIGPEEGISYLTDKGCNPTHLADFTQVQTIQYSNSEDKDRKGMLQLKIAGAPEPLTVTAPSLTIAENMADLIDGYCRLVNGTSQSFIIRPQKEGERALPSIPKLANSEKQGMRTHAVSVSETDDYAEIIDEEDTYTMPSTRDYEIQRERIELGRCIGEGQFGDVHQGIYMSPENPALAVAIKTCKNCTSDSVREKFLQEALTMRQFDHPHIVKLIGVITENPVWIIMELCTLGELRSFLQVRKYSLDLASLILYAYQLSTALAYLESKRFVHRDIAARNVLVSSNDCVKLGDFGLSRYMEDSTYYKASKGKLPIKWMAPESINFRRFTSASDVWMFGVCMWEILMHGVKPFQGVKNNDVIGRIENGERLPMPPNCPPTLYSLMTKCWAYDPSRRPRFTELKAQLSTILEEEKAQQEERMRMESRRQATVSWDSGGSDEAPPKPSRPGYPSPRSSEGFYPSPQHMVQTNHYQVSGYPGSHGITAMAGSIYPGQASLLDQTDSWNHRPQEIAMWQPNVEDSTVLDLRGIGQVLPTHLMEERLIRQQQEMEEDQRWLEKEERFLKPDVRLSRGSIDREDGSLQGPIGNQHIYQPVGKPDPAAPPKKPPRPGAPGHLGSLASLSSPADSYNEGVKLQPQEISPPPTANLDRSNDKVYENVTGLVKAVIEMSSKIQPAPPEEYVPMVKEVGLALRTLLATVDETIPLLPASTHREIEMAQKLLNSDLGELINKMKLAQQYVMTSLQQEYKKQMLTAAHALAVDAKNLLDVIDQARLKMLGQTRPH
# Chain of Concanavalin-A (Canavalia ensiformis) (P02866 whole entry, looked up): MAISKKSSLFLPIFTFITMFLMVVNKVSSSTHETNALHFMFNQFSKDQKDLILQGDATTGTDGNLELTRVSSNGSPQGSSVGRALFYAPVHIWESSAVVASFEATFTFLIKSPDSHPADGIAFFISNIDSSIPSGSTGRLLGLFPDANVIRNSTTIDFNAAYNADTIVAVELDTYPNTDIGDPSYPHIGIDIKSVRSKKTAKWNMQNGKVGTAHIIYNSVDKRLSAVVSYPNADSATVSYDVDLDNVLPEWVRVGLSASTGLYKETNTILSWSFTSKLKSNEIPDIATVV
# Chain of Albumin (Bos taurus) (P02769 whole entry, looked up): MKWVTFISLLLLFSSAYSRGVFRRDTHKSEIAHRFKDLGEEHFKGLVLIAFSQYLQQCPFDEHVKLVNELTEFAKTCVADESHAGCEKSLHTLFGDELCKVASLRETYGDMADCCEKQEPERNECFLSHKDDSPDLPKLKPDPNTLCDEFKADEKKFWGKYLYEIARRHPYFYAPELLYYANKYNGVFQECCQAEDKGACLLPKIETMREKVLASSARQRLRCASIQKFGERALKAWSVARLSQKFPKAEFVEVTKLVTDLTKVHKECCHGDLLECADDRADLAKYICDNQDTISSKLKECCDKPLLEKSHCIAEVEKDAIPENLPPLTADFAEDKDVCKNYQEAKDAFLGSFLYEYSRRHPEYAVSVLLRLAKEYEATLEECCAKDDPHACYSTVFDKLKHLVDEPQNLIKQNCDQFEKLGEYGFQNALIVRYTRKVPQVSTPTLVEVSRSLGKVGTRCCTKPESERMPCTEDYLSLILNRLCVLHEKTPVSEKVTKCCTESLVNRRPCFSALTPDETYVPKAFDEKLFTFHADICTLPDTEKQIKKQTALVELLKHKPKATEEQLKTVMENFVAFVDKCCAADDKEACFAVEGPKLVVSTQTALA
Structure (SMILES),composite z-score (Albumin (Bos taurus)),composite Z-score [1],composite z-score [2],composite z-score [3],composite z-score [4],composite z-score [5],composite z-score [6],composite z-score (Sam68 (KHDRBS1)),composite z-score [7],composite z-score [8],composite z-score [9],composite z-score [10],composite z-score [11],composite z-score [12],composite z-score [13],composite z-score [14],z-score [15],composite z-score (Lefty1),composite z-score [16],z-score [17]
[N-]=[N+]=Nc1ccccc1C[C@@]1(C(=O)N2CCOCC2)N=C(c2ccc(OCCCO)cc2)O[C@@H]1c1ccccc1N=[N+]=[N-],0.873,0.997 (inactive),0.121,-0.0286,0.467,1.24,0.0649,1.33,-0.338,1.1,2.48,1.19,1.41,0.886,1.42,0.667,2.03,0.0674,1.22,-3.69 (inactive)
C[N+](C)(C)CCCCNC(=O)[C@@H]1C[C@@H]2C(=O)N3CCC[C@H]3C(=O)N2[C@@H]1c1cccc(OCCO)c1,-0.486,2.6 (inactive),-0.199,-0.153,0.678,0.538,0.248,1.04,1.04,0.909,2.72,0.143,0.275,-0.181,1.39,1.73,-0.0151,0.859,-0.392,-1.23 (inactive)
C#C[C@H](O[Si](C#Cc1ccccc1)(C(C)C)C(C)C)c1ccccc1,0.0778,0.422 (inactive),-0.293,-0.0743,0.564,0.0271,0.252,0.0094,-0.429,-0.683,0.126,-0.581,-0.515,-0.664,-0.89,-0.487,-1.47,-0.126,-0.242,0.645 (inactive)
C/C(=N\O)C(=O)NCCCCCNC(=O)OCc1ccccc1,0.487,0.179 (inactive),0.0066,-0.0942,0.355,0.332,0.199,0.639,0.367,0.818,0.443,0.783,0.317,0.825,0.7,0.545,2.02,0.93,0.3,-1.72 (inactive)
COc1ccc([C@H]2C[C@H]3C(Br)=C[C@]2(OC)C(=O)[C@]32CO2)cc1,0.504,-0.145 (inactive),-0.0918,-0.161,0.545,-0.332,0.542,-0.72,0.388,0.0428,1.2,0.0022,-0.458,-0.278,0.276,1.2,-1.02,-0.1,-0.06,0.909 (inactive)
